High-throughput results as filed in PubChem.
Hits are enriched below; roughly 4.2% of the tested compounds scored in any of these assays.
FBA Mtb inh: inhibitors of M. tuberculosis fructose-bisphosphate aldolase. inhibition, % at 1 µM. 360,000 tested, 2.3% active. purified M. tuberculosis FBA, fluorescence read-out. AID 588726;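 note: 0% = vehicle and 100% = reference inhibitor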
Target sequence (P9WQA3 whole entry, looked up): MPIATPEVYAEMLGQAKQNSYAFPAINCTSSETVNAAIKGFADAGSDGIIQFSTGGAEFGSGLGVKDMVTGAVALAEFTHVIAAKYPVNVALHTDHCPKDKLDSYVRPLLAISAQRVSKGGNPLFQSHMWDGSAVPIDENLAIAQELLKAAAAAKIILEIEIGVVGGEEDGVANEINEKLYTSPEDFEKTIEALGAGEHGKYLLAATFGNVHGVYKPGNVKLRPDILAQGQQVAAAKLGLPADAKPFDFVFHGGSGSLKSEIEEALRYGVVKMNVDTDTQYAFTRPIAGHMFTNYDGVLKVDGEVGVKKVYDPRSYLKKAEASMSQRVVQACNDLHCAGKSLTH
GDH-TPI counter-1: counter-screen for M. tuberculosis FBA inhibitors: GDH-TPI coupled enzymes; GDH-TPI coupled enzyme counterscreen, NADH absorbance; inhibition, % at 4.8 µM; 360,000 tested, 1.2% active; AID 588335; in the data active = inhibition above about 30%;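 note: 0% = DMSO wells and 100% = wells lacking the enzyme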
RecA splice inh: Mtb RecA intein splicing inhibition; cell-free RecA intein splicing, fluorescence; inhibition, % (concentration not given with the values); 290,000 tested, 0.75% active; AID 2221; in the data active = inhibition above about 30%;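 note: 0% = vehicle wells and 100% = reference inhibitor control wells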
Mtb bLac sens: beta-lactam sensitization of Mtb H37Rv. inhibition, % at 25 µM. 330,000 tested, 0.27% active. M. tuberculosis H37Rv growth with meropenem, percent inhibition. AID 434955; call rule not given here;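 note: growth measured after seven days incubation then overnight dye step; 0% = bacteria only wells and 100% = bacteria with antibiotic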
CCHF vOTU inh: blocks the CCHF virus ovarian tumor domain protease; CCHFV vOTU protease, Pep-AMC fluorescence; inhibition, % at 11.5 µM; 370,000 tested, 0.55% active; AID 651958; in the data active = inhibition above about 30%; note: 0% = vehicle wells with enzyme and 100% = no enzyme wells
Mtb FBA inh conf: Mtb FBA inhibition, confirmed; shares compounds with FBA Mtb inh; purified M. tuberculosis FBA, fluorescence read-out; inhibition, % at 1 µM; 5,600 tested, 78% active; AID 651616;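 note: 0% = vehicle wells and 100% = reference inhibitor wells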
GDH-TPI counter-2: GDH-TPI inhibition counter-screen for FBA inhibitors; shares compounds with FBA Mtb inh; GDH-TPI coupled enzyme counterscreen, fluorescence; inhibition, % at 1 µM; 5,600 tested, 81% active; AID 652141; in the data active = inhibition above about 10%
GDH-TPI dose: inhibits GDH-TPI coupling enzymes in dose response. shares compounds with FBA Mtb inh. GDH-TPI coupled enzyme assay, fluorescence, artifact counterscreen. IC50, µM. 170 tested, 79% active. AID 652145; call rule not given here
The depositor's hits bear a star; . = no result shown; + = active, no number. Cut-off read from the data, not from the text of the source, unless noted: active = inhibition above about 27%; inactive = the rest.

SMILES	FBA Mtb inh	GDH-TPI counter-1	RecA splice inh	Mtb bLac sens	CCHF vOTU inh	Mtb FBA inh conf	GDH-TPI counter-2	others
COc1cccc(C(O)c2ncc(-c3ccccc3OC)[nH]2)c1 (stereo unspecified)	0	9	.	.	4	.	.
O=S(=O)(Nc1nc2ccccc2nc1N1CCc2ccccc2C1)c1ccc(Cl)cc1	66*	32*	-26	36	-11	+	+
CCCOc1ccc(NC(=O)C(=O)NCCCn2ccnc2)cc1	-1	-4	3	-1	-8	.	.
COc1ccc(CCNC(=O)c2cc3c(=O)n4cccc(C)c4nc3n(CC3CCCO3)c2=N)cc1 (stereo unspecified)	20	5	2	18	-4	.	.
Brc1ccc(-c2nnc(-c3ccco3)o2)cc1	60*	8	1	59	3	149*	145*
Cc1cc(N2CCNC[C@@H]2C)ccc1N1CCN(Cc2ccccc2)[C@@H](C)C1	.	.	.	.	-3	.	.
COC(=O)C1=C(C)N(C)C(=NCC2CC2)NC1c1cccc(Cl)c1 (stereo unspecified)	.	.	.	.	-8	.	.
O=C(O)c1ccccc1C(=O)Nc1ccccc1	-2	-3	0	11	-4	.	.
Cc1ccccc1NC(=O)CN1CCN(c2nc(-c3ccccc3)cs2)CC1	.	.	.	.	16	.	.
Nc1nc(-c2ccc(Cl)cc2)cc(C(F)(F)F)n1	3	-5	-4	5	-1	.	.
CC(=O)c1c(C)[nH]c(C(=O)COC(=O)c2cccnc2Cl)c1C	0	6	.	-3	20	.	.
CC1(C)Cc2c(C#N)c(N3CCOCC3)nc(-c3ccccc3)c2CO1	25	5	1	-5	-9	.	.
O=C(NC1CCCCN(Cc2cccc(F)c2)C1=O)c1ccc(F)cc1 (stereo unspecified)	.	.	.	.	-5	.	.
Cc1ccc(C2NC(=O)NC3=C2CCc2ccccc23)cc1 (stereo unspecified)	35*	5	.	-4	-37	61*	55*
COc1ccc(S[C@]2(C(=O)N3CCCC3)CC(=O)N(C(=O)C3CC3)[C@@H]2c2ccc(OC)cc2)cc1	.	.	.	.	7	.	.
CCS(=O)(=O)N1N=C(c2ccc(NS(C)(=O)=O)cc2)CC1c1ccccc1 (stereo unspecified)	109*	19	0	0	-25	12	1	GDH-TPI dose=0.98*
CCn1c(COc2ccc(C)cc2)nnc1SCC(=O)Nc1ccc(Oc2ccccc2)cc1	.	.	.	.	0	.	.
COCCNC(=O)CCc1c(C)nc2nc(-c3cc(OC)cc(OC)c3)nn2c1C	-3	0	1	0	-16	.	.
O=C(Nc1ccccc1F)c1coc(=O)c(Br)c1	107*	14	2	-7	-57	.	+
CC1CCCC(C)N1NC(=S)Nc1ccc(OC(F)F)cc1 (stereo unspecified)	55*	8	1	-8	24	60*	53*
O=C(O)CCNC(=O)COc1ccc2c3c(c(=O)oc2c1)CCCC3	66*	2	-3	1	-26	40*	35*
CCOc1ccc(N=c2cc(-c3ccc(OC)cc3)oc3ccccc23)cc1	22	14	5	.	-16	.	.
S=c1[nH]c(-c2ccccc2)cn1/N=C/c1ccncc1	35*	4	-4	-7	4	49*	42*
Cc1ccc2c(c1)C(CS(=O)(=O)NCc1ccc(F)cc1)NC2 (stereo unspecified)	.	.	.	.	-4	.	.
COc1ccc2ccc(=O)oc2c1	68*	16	-4	-11	-18	88*	82*
SMILES	FBA Mtb inh	GDH-TPI counter-1	RecA splice inh	Mtb bLac sens	CCHF vOTU inh	Mtb FBA inh conf	GDH-TPI counter-2	others
CCOC(=O)c1cnn(-c2ncnc3sc(C)c(C)c23)c1N	77*	6	3	-7	-3	84*	66*
COc1ccc(-c2cc3nc4c(c(=O)n3[nH]2)CCC4)cc1	38*	11	-1	-3	-3	151*	129*
COc1ccc2oc(=O)c(C(=O)NC(C)c3ccccc3)cc2c1 (stereo unspecified)	44*	12	-45	-7	-53	142*	87*
Cc1cc(C)cc(NC(=O)CN(C)S(=O)(=O)c2cccc3nsnc23)c1	-5	7	.	-5	21	.	.
CC(C)[C@H](NC(=O)C1CC(=O)N(c2ccc3c(c2)OCCO3)C1)C(=O)NC1CCCC1 (stereo partly specified)	96*	-3	3	-2	-3	+	+
CCN(C(=S)Nc1cccnc1)c1cccc2ccccc12	49*	5	7	-2	-31	148*	128*
Cc1cc(N2CCN(C)CC2)nc2ccc(NC(=S)N3CCN(c4ccc(Cl)cc4)CC3)cc12	27*	11	1	-1	-35	135*	128*
Cc1ccc(-n2c(SCC(=O)Nc3ccc(S(=O)(=O)Nc4cc(C)nc(C)n4)cc3)nnc2-c2ccncc2)cc1	.	.	.	.	-6	.	.
c1cn2cc(-c3ccc(CN4CCOCC4)cc3)ccc2n1	14	5	.	.	11	.	.
O=C1CCCC/C1=C\Nc1ccccc1C(=O)O	21	5	1	-5	-1	.	.
C/C=C(\C)C(=O)OC(C)(C)[C@H]1Cc2cc3ccc(=O)oc3cc2O1	94*	6	6	-2	-104	+	+
CCn1nc2cc(C(=O)NCC34CC5CC(CC(C5)C3)C4)ccc2c1OC	28*	11	-1	1	-17	14	-5	GDH-TPI dose=4*
N#Cc1ccc(/C=C2\CC3(OC(=O)c4cccc(F)c4)CCCN2C3)cc1 (stereo unspecified)	.	.	.	.	6	.	.
COCc1[nH]nc2c1C(c1ccccc1)N(Cc1ccccc1)C2=O (stereo unspecified)	.	.	.	.	10	.	.
CCCCCCCCN1C(=O)[C@@H](CC(=O)NCCc2ccccc2OC)C[C@@]2(C(=O)OC)C1=C[C@H](C1CCCC1)O[C@@H]2C	.	.	.	.	9	.	.
CCN(CC)CCCNc1nc(C)cc(COC)c1C#N	76*	6	-3	-9	-43	114*	103*
N#Cc1c(-c2ccc(Br)cc2)cc(-c2cccnc2)nc1N	29*	10	-7	8	-5	17	3	GDH-TPI dose=>10
NC(=O)c1ccccc1NCC(=O)c1ccc(F)cc1	31*	-4	1	-2	-3	103*	87*
c1ccc2c(c1)NC(c1ccncc1)n1c-2nc2ccccc21 (stereo unspecified)	56*	11	-5	-9	-118	0	-5
CCOC(=O)N1CCc2cc(OC)c(OC)c3c2c1cc1cc(OC)c(OC)cc13	38*	9	.	.	18	12	-1	GDH-TPI dose=5.5*
COc1ccc(C(=O)NNC(=S)NC(=O)c2ccc(Cl)cc2)cc1	.	.	.	96	-11	.	.
O=S1(=O)c2c(cccc2N2CCSCC2)Oc2ccccc2CN1Cc1cn(Cc2ccc(Cl)cc2)nn1	.	.	.	.	-9	.	.
CCCCC1OC2(C)OC(=N)C1(C#N)C(C#N)(C#N)C2c1ccccc1 (stereo unspecified)	78*	11	.	-2	-142	116*	83*
CC(=O)N(C)C1(c2nnnn2CCOC(=O)Nc2ccc(Cl)cc2)CCCCC1	52*	-15	1	-6	-4	13	4
